Results: PubChem BioAssay
Activity calls are given as the source filed them.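 How the source made its calls, unless noted: active means compound raises insulin release from rat beta cells at 5 mM glucose, no numeric limit stated; inactive means the rest.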

Tests used:
[1] = Wnt pathway potentiators raising nuclear beta-catenin – imaging, WNT3A-conditioned medium, mouse C2C12, NPC library, primary screen (AID 1117326; in the data active means nuclear beta-catenin stimulation mostly above about 4.2%, no sharp cut-off; inactive means mostly below about 10%; further: reference of the scale not given here); conditions: stronger effect = higher value
[2] = stimulators of insulin release from INS-1E, primary screen, cell-based, 5 mM glucose, NPC library (AID 1117329); conditions: rat INS-1E insulin secretion, at 10 µM, stronger effect = higher value; further: reference of the scale not given here
[3] = growth inhibition of GSK3B-pretreated HCT116 cells – cell-based, CellTiter-Glo, 0.2 to 20 µM (AID 1117336;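 active means compounds lowering colon cancer cell viability after pretreatment blocking the GSK3B kinase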); conditions: HCT116 viability after GSK3B inhibitor, at 20 µM, stronger effect = higher value
[4] = inhibition of endothelial tube formation, primary screen, imaging, VEGF stimulated, CD31 staining, tube area, NPC library (AID 1117340;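 active means compound that reduces growth-factor-driven endothelial tube area in a mixed cell culture, no cutoff stated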); conditions: VEGF-stimulated ADSC/ECFC co-culture, at 10 µM, stronger effect = higher value
[5] = GLP1 release stimulators, primary, NCI-H716, NPC library (AID 1117341;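 active means compound raises GLP1 secretion from the human gut endocrine cells, with no numeric limit stated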; further: reference of the scale not given here); conditions: NCI-H716 cells, at 10 µM, stronger effect = higher value
[6] = HCT116 colon cancer cell growth inhibition, primary screen, CellTiter-Glo luminescence, NPC library (AID 1117342;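 active means compounds that lower survival of HCT116 colon cancer cells in the luminescence readout, no numeric limit stated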); conditions: at 20 µM (top of the series)
[7] = reduced SW480 viability measured with CellTiter-Glo, NPC library, primary (AID 1117343;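 active means compounds that lower viability of the colon cancer cells in the luminescence readout, with no numeric limit stated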); conditions: CellTiter-Glo luminescence; at 20 µM (top of the series)
[8] = NPC library primary testing for decreased DLD-1 cell viability via CellTiter-Glo (AID 1117346;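 active means compounds that lower survival of DLD-1 colon cancer cells in the luminescence readout, no cutoff given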); conditions: DLD-1 viability, CellTiter-Glo luminescence; at 20 µM (top of the series)

| SMILES | nuclear beta-catenin stimulation ([1]; at 10 µM) | nuclear beta-catenin stimulation ([1]; stimulation, at 2 µM) | insulin secretion stimulation [2] | viability decrease [3] | tube area decrease [4] | GLP1 secretion stimulation [5] | inhibition of viability [6] | viability decrease (inhibition) [7] | viability decrease (inhibition) [8] |
| --- | --- | --- | --- | --- | --- | --- | --- | --- | --- |
| C[C@]12C=CC(=O)C=C1[C@@H](F)C[C@@H]1[C@@H]2[C@@H](O)C[C@@]2(C)[C@H]1CC[C@]2(O)C(=O)CO | -1.5% (inactive) | -0.6% | 0.8% (inactive) | -14.4% (inactive) | 11.3% (inactive) | -2.3% (inactive) | 5% (inactive) | 19.5% (inactive) | -6.1% (inactive) |
| [O-][n+]1ccccc1SSc1cccc[n+]1[O-] | 78.1% (active) | 34% | -0.2% (inactive) | 51% (active) | 103% (active) | 15.1% (inactive) | 51.9% (active) | -68.5% (inactive) | 1.15% (inactive) |
| CCN(CC)c1ccc(C(=C2C=CC(=[N+](CC)CC)C=C2)c2cc(S(=O)(=O)O)ccc2S(=O)(=O)[O-])cc1 | 0.8% (inactive) | 4.4% | 1.5% (inactive) | 1.1% (inactive) | 10.6% (inactive) | -12.8% (inactive) | 20.3% (inactive) | 52.8% (active) | 13% (inactive) |
| COC(=O)CCC[N+](C)(C)C | -0.8% (inactive) | 0.6% | -6.3% (inactive) | -4.8% (inactive) | 6.6% (inactive) | -14% (inactive) | 4.6% (inactive) | 2.9% (active) | -12.1% (inactive) |
| Cc1cccc(C)c1NC(=O)CN1CCCCCC1 | -2% (inactive) | 0.1% | 1.9% (inactive) | -6.6% (inactive) | -7.7% (inactive) | -1% (inactive) | -16.3% (inactive) | 23.3% (inactive) | -8.2% (inactive) |
| CC1(C)S[C@@H]2[C@H](NC(=O)C(C(=O)Oc3ccc4c(c3)CCC4)c3ccccc3)C(=O)N2[C@H]1C(=O)O (some centres undefined) | 1% (inactive) | 0.4% | 4.4% (inactive) | -7.7% (inactive) | -2.6% (inactive) | -0.3% (inactive) | 1.5% (inactive) | 86% (active) | -6.9% (inactive) |
| CCC(=O)Oc1ccc2c(c1)CC[C@@H]1[C@H]2CC[C@]2(C)[C@@H](OC(=O)CC)CC[C@@H]12 | -0.2% (inactive) | 0.2% | 0.1% (inactive) | 33.4% (inactive) | 28% (inactive) | 2.4% (inactive) | 42.6% (inactive) | 49.6% (inactive) | 2.6% (inactive) |
| CC(CSC(=O)c1ccccc1)C(=O)N1C[C@@H](Sc2ccccc2)C[C@H]1C(=O)O (some centres undefined) | -1% (inactive) | -0.2% | 6.4% (inactive) | -18.3% (inactive) | -27% (inactive) | -4% (inactive) | 6.5% (inactive) | 47.6% (inactive) | 27.7% (inactive) |
| CCC1(c2cnc[nH]2)Cc2ccccc2C1 | 1.2% (inactive) | 1.5% | 13.1% (inactive) | 38% (inactive) | 22.4% (inactive) | -3.3% (inactive) | -0.4% (inactive) | 19.3% (inactive) | 38.2% (inactive) |
| Cc1nc(C2CCCCC2)c(-c2ccc(S(N)(=O)=O)c(F)c2)o1 | 2.5% (inactive) | 4.1% | 1.4% (inactive) | 21% (inactive) | 24% (inactive) | 1.8% (inactive) | -0.63% (inactive) | 6.3% (inactive) | 3.1% (inactive) |
| CCN(CC)CCN | 0.4% (inactive) | -1.7% | 1.7% (inactive) | -6% (inactive) | 5.8% (inactive) | -1% (inactive) | -0.4% (inactive) | 1.2% (inactive) | -10.7% (inactive) |
| CCCCC(CC)COC(=O)c1ccc(N(C)C)cc1 (centres undefined) | 0.3% (inactive) | 0.5% | -2.6% (inactive) | 34.1% (inactive) | 0.5% (inactive) | -2.3% (inactive) | 18% (inactive) | 32.1% (inactive) | 48.1% (inactive) |
| Cc1nc(-c2ccc(Cl)cc2)oc1COC(C)(C)C(=O)O | 0.5% (inactive) | 0.6% | 3.1% (inactive) | -10.1% (inactive) | 9.7% (inactive) | -2.6% (inactive) | 8.5% (inactive) | 14.8% (inactive) | 10% (active) |
| CCCCCCCCCCCCCCCC[n+]1ccccc1 | -2.9% (inactive) | 5.4% | 46% (active) | 56% (active) | 104% (active) | 72.8% (active) | 112% (active) | 112% (active) | 60.9% (active) |
| CN(C)c1cc(NC(=O)CNC(C)(C)C)c(O)c2c1C[C@@H]1C[C@H]3[C@H](N(C)C)C(=O)C(C(N)=O)=C(O)[C@@]3(O)C(=O)C1=C2O | -0.8% (inactive) | -1.4% | -0.5% (inactive) | 70% (active) | -8.6% (inactive) | 3.4% (inactive) | 59.6% (active) | 72% (active) | 58.1% (active) |
| FC1(F)C(F)(F)C(F)(F)C2(F)C(F)(F)C(F)(F)C(F)(F)C(F)(F)C2(F)C1(F)F (centres undefined) | -0.7% (inactive) | 0.3% | 1.3% (inactive) | 17% (inactive) | 10.2% (inactive) | -0.8% (inactive) | -2.93% (inactive) | 21.7% (inactive) | -11.3% (inactive) |
